DT40 TDP1 CPT = DT40-hTDP1 cell growth loss with CPT | chicken DT40 Tdp1-/-;hTDP1 cells + 20 nM CPT, ATP luminescence, 48 h | actives 12% (n = 420,000) | Potency, µM (highest dose often 46.2 µM), for inactives: top-dose activity change, negative = growth inhibition, hits mostly inhibitors | AID 686979; note: potency is the fitted concentration of half-maximal effect; nearly all actives have a fitted effect of over 55% in size
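Chicken DT40 Tdp1-/- cells complemented with human TDP1, 400 cells/well, exposed to compounds plus 20 nM camptothecin for at least 48 h at 37 C; viability read as ATP content by CellTiter-Glo luminescence.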
RORgamma inh = blocks mouse ROR gamma transcriptional activity; AID 2551; Drosophila S2 Gal4-RORgamma UAS-luciferase reporter, 20 h; P51450; Potency, µM (series often up to 53.6 µM), for inactives: at the top dose activity change, negative = inhibition, hits mostly inhibitors; actives 5.4% (n = 310,000); note: potency is the fitted concentration of half-maximal effect; nearly all actives have a fitted effect of over 60% in size
Target sequence (P51450 whole entry, looked up, the tested form may be a part): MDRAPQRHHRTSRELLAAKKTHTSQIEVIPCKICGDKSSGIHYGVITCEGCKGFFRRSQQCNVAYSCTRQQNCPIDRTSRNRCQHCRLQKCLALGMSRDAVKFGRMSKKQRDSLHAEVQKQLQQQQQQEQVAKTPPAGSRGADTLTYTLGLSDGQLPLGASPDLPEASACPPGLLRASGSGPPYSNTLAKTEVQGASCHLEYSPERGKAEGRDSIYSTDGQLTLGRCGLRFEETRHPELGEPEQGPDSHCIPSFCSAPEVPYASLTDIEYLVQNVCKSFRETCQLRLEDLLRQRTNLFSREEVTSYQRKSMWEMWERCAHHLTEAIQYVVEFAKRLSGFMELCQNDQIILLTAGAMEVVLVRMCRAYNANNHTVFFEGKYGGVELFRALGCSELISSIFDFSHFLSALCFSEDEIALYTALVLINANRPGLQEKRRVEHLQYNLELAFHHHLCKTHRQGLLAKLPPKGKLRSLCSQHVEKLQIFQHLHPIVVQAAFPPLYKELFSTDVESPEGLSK
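Luminescence from a UAS-regulated Photinus luciferase reporter in stably transfected Drosophila Schneider cells is measured; decreased signal marks ROR gamma inhibition. Fusion expression is induced by 700 uM copper sulfate for 20 hr.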
ELG1 DNA repair = ELG1-dependent DNA repair inhibition; HEK293T ELG1-luciferase reporter, luminescence, 16 h; DNA damage induced by 5-fluorouridine; Potency, µM (highest dose often 46.1 µM), for inactives: at the highest dose activity change, negative = inhibition, hits mostly inhibitors; actives 2.3% (n = 330,000); note: potency is the fitted concentration of half-maximal effect; nearly all actives have a fitted effect of over 55% in size
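Cells (2,000 per well) received 5-fluorouridine plus test compound or DMSO and were incubated 16 hr at 37 °C, 5% CO2. Luciferase activity was read by luminescence 30 min after ONE-Glo addition; signal suppression marked inhibition of damage-induced ELG1 function.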
IL1B secr inh = inflammasome signaling inhibition, IL-1 beta readout; THP-1 LPS/ATP IL-1B secretion, AlphaLISA, 16 h; stronger effect = lower value; activity change, % at 57.5 µM; actives 4.7% (n = 360,000); AID 743279; in the data active = activity change below about -50%; inconclusive = mostly about -30% to -49%
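Secreted IL-1B measured by AlphaLISA bead assay after 16 h compound exposure of THP-1 cells; compounds (final up to 57.5 uM) added 1 h before LPS (250 ng/mL) and ATP (1.25 mM) stimulation; lower signal means less secretion.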
TDP1 cell noCPT = qHTS for Inhibitors of human tyrosyl-DNA phosphodiesterase 1 (TDP1): qHTS in cells in absence of CPT | Potency, µM (highest dose often 46.2 µM), without a hit: at the highest dose activity change, negative = growth inhibition, usual class: inhibitors | actives 15% (n = 420,000) | AID 686978, 2013 | DT40 Tdp1-/- hTDP1 cells, no CPT, ATP luminescence, 48 h; note: potency is the fitted concentration of half-maximal effect; nearly all actives have a fitted effect of over 55% in size
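Chicken DT40 Tdp1-/- cells stably complemented with human TDP1 were seeded at 400 cells/well with DMSO in place of 20 nM camptothecin. After compound pinning, cells grew at least 48 hr at 37 °C; viability read by CellTiter-Glo luminescence.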
Gal4-VP16 FLuc = counter-screen for ROR gamma inhibitors: Gal4-VP16 reporter | Drosophila S2 Gal4-VP16 UAS-luciferase, luminescence, 20 h | Potency, µM (titrated, usually from 53.6 µM), inactives show top-dose activity, negative = inhibition, most hits filed as inhibitors | actives 3.5% (n = 310,000) | AID 2546;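 note: Gal4-VP16 expression switched on by copper sulfate through the metallothionein promoter; potency is the fitted concentration of half-maximal effect; nearly all actives have a fitted effect of over 50% in size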
* marks the source's active call; other numbers are inactive results; u = inconclusive; x = no result given; [ ] = remark or other dose. The list is not random: actives were taken first. Their share in the collection is about 21%. Unless noted, calls come from the whole dose curve; as a rule, active = well fitted curve in the direction sought with a large enough effect; inconclusive = small, poorly fitted or top-dose-only effect, or another doubt; inactive = no such curve, though single readings can be large; an effect the other way counts as inactive or inconclusive. % is set by controls: 0 for no effect and ±100 for the full control effect.

SMILES	DT40 TDP1 CPT	RORgamma inh	ELG1 DNA repair	IL1B secr inh	TDP1 cell noCPT	Gal4-VP16 FLuc
COc1cc(Cl)c(C)cc1NC(=O)CSc1nc2c(c(=O)[nH]1)CCC2	-27.6%	x	x	x	u	x
COC(=O)c1ccc(NC(=O)CSCc2ccccc2C)cc1	-23.3%	u	u	5.3	u	8.0%
O=C(c1ccco1)N1CCN(C(=O)c2ccco2)C1=S	2.59µM*	x	x	-99.9*	5.8µM*	x
CC1(C)CC(/C=C/c2ccccc2)=Nc2ccccc2N1	18.4µM*	-37.2%	u	-62.4*	20.6µM*	-14.6%
CC(C)c1ccc(C(=O)N(c2ccccn2)C(C)c2ccco2)cc1 (stereo unspecified)	u	7.3%	u	14.7	23.1µM*	5.6%
O=C(CCCC(=O)c1ccc(F)cc1)c1ccc(F)cc1	0.2%	-3.3%	u	-8.1	6.1%	-14.9%
Cc1ccc(S(=O)(=O)C2(S(=O)(=O)c3ccc(C)cc3)CC2)cc1	-8.7%	-2.6%	23.1µM*	-23.9	-15.3%	2.8%
NC(=O)c1cc(-c2ccccc2)nc(N2CCOCC2)n1	20.6µM*	-12.7%	u	-50.5*	11.6µM*	-16.1%
CCOC(=O)c1[nH]c2cc3c(cc2c1NC(=O)CN1CC(C)CC(C)C1)OCO3 (stereo unspecified)	u	-12.9%	-15.3%	-17.5	25.9µM*	-8.5%
O=C1C[C@@H]2c3c(cccc3CN1Cc1ccc(Cl)cc1)C[C@@H](O)[C@H]2O	-3.4%	x	x	10.2	-17.9%	x
CCN1CCN(c2ccc(NC(=O)CCc3c(C)nc4c(-c5ccccc5)c(C)nn4c3C)cc2)CC1	u	-32.0%	u	-62.0*	16.4µM*	3.3%
CC(C)NC(=O)Nc1ccc2c(c1)N(C)C(=O)c1ccccc1S2	u	x	x	x	-28.6%	x
COc1cc(OC)cc(C(=O)Nc2ccc3nc4c(c(Nc5ccc(OC)c(OC)c5)c3c2)CCCC4)c1	4.11µM*	x	x	x	23.1µM*	x
COc1cccc(Cn2c(=O)cc(C)c3c(C)nn(-c4ccc(C)cc4)c32)c1	20.6µM*	x	x	x	18.4µM*	x
COCCN1Cc2cccc(C(=O)Nc3ccc(Cl)cc3Cl)c2C1=O	-25.6%	x	x	x	u	x
Cc1ccc(NC(=O)c2cc(N3C(=O)C=CC3=O)ccc2Cl)cc1C	5.17µM*	u	u	-14.1	4.61µM*	7.94µM*
Cc1cc(-c2ccccc2)cc(-c2ccccc2)[n+]1C	10.3µM*	18.8%	11.6µM*	2.6	8.2µM*	u
Cc1ccc2c(c1)c1nc3ccccc3nc1n2C	u	-18.6%	u	-6.0	u	-9.1%
COc1ccc(CNc2ncncc2-c2cccnc2)c(OC)c1	-1.0%	13.2%	x	x	-22.8%	5.4%
CCCCCCCCCCCCCCNCCO	u	13.4%	x	x	u	0.3%
Cc1cc2ncn(/N=C/c3ccc4c(c3)OCO4)c2cc1C	u	-7.7%	-5.4%	-1.3	u	u
O=C(CN1CCC(C(=O)c2ccc3c(c2)OCCO3)CC1)Nc1ccccc1C(F)(F)F	u	u	-26.3%	-56.9*	u	-6.7%
O=C(COC(=O)c1ccc(-c2ccc([N+](=O)[O-])cc2)o1)NC(=O)NC12CC3CC(CC(C3)C1)C2	16.4µM*	u	-7.8%	-24.2	13µM*	-0.5%
Cc1cc(NC2CCCCC2)nc(NCc2ccccc2)n1	4.61µM*	u	u	-74.3*	4.61µM*	u
CCOc1ccc(N(CC(=O)OC)S(=O)(=O)c2ccc3c(c2)n(C)c(=O)c(=O)n3C)cc1	-0.8%	5.6%	12.3%	38.2	-7.3%	3.2%
SMILES	DT40 TDP1 CPT	RORgamma inh	ELG1 DNA repair	IL1B secr inh	TDP1 cell noCPT	Gal4-VP16 FLuc
COc1ccc(NC(C)=O)cc1S(=O)(=O)N(C)Cc1c(C)nn(-c2ccccc2)c1C	6.1%	x	-25.2%	-1.0	5.4%	x
C=CCC(CC(O)COCCC)C(=O)NNC(=S)Nc1ccccc1 (stereo unspecified)	4.61µM*	0.282µM*	u	-6.4	2.31µM*	0.794µM*
Cc1cc(O)ccc1-c1cccc2nccn12	-26.2%	x	x	9.6	-5.8%	x
Cc1nnc(SCC(=O)NCC2CCCO2)n1Cc1ccccc1 (stereo unspecified)	-3.7%	x	3.0%	-18.1	2.4%	x
Cc1cccc(NC(=O)Cn2c(=O)n(CCc3c[nH]c4ccccc34)c(=O)c3cccnc32)c1	x	0.9%	-19.8%	x	x	1.9%
COc1ccc(-c2csc(N(CCCN(C)C)C(=O)c3ccccc3Cl)n2)cc1	u	x	x	-72.4*	u	x

High-throughput results (PubChem)
